Structures are written as SMILES. Where “and” joins values, the source holds several entries; their conditions need not be identical. Equal values may be shown once.

Experimental findings from ChEMBL document CHEMBL5308504, “Tm Shift (DSF) assay results for EUbOPEN Chemogenomics Library” (2023) are described below.

For this assay, the target named is Tyrosine-protein kinase ABL1 (Homo sapiens) (UniProt P00519). The conditions noted are these: Compound concentration 20.0 uM, Protein concentration 2.0 uM, Result type QC Liability.
Chain of Tyrosine-protein kinase ABL1 (Homo sapiens) (P00519 whole entry): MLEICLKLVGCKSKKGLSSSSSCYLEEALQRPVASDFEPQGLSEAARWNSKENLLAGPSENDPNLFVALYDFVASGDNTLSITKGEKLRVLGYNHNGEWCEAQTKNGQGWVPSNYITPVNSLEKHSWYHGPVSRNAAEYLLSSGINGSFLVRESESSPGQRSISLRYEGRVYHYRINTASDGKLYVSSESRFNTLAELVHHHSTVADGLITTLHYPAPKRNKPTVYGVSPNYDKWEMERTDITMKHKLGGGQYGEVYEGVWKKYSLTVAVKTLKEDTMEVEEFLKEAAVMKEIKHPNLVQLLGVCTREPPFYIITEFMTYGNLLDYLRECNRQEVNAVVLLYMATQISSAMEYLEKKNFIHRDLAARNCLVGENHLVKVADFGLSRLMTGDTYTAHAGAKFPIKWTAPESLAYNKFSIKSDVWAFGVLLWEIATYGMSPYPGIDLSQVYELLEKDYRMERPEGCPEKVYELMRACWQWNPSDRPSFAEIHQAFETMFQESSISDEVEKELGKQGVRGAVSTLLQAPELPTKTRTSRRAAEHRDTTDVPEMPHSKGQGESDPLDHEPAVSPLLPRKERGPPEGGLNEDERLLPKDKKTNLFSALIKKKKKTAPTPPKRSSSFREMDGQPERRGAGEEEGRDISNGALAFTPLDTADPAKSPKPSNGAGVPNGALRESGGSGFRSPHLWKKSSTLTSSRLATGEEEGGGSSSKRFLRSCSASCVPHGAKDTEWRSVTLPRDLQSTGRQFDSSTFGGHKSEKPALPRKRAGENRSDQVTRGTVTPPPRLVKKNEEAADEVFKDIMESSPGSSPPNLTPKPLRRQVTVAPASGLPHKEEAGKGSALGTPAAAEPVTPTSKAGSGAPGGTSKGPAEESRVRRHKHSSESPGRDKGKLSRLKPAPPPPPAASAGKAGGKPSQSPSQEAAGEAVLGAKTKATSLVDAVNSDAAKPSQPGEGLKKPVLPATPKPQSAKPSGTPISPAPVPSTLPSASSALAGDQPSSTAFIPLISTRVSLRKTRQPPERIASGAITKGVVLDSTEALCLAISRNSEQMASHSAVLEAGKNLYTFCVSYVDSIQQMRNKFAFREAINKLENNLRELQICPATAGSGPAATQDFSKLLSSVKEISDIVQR
In the case of `Cc1nc2cccnc2n2c(-c3cc(C(C)(C)O)ncc3Cl)nnc12`, the ΔTm was -0.85 °C.

With `CN1CCC(C#N)(NC(=O)[C@@H](NC(=O)N2CCOCC2)C(C)(C)C)CC1`, the ΔTm is -0.07 °C.

For the compound `N#Cc1c(SCc2csc(-c3ccc(Cl)cc3)n2)nc(N2CCCC2)c(C#N)c1-c1ccc(OCCO)cc1`, the ΔTm is -0.51 °C.

Turning to `COc1ccc(CC[C@@H](OC(=O)[C@@H]2CCCCN2C(=O)[C@H](c2cc(OC)c(OC)c(OC)c2)C2CCCCC2)c2cccc(OCCN3CCOCC3)c2)cc1OC`, the ΔTm was -1.71 °C.

On to `Fc1ccc(-c2nc(-c3c(F)cccc3F)[nH]c2-c2ccncc2)cc1`, for which the ΔTm was determined as 4.45 °C.

`Cc1ncc(C(=O)Nc2cc(C(C)(C)C)on2)cc1-n1cc(-c2cnn(C)c2C)nn1`: the ΔTm came to 9.67 °C.

`C[C@@]1(Cc2ccc(C#N)cc2)C(=O)N(c2cc(Cl)cc(Cl)c2)c2ncc(C(=O)NC3(c4nc(C5CCC5)no4)CC3)n21`: the ΔTm amounted to 0.13 °C.

As for `O=C(O)c1cccc(C2=C(c3cc(Cl)ccc3OCc3ccc(F)cc3F)CCC2)n1`, the ΔTm is -0.85 °C.

With `Cc1cc(-c2ccnc(Nc3cnn(C)c3)n2)ccc1CNC(=O)N1CC(OC(C)C)C1`, the ΔTm came out at 6.49 °C.

With `CN[C@@H](C)C(=O)N[C@H](C(=O)N1CCC[C@H]1C(=O)Nc1sc(-c2ncco2)nc1-c1ccccc1)C1CCCCC1`, the ΔTm came out at 0.05 °C.

Consider `Fc1ccc(-c2nc(-c3ccc4ccccc4c3F)[nH]c2-c2ccncc2)cc1`, for which the ΔTm was 4.64 °C.

`CN(CC(=O)Nc1ccc(F)c(F)c1F)C(=O)c1ccc2c(c1)OCCO2`: the ΔTm turned out to be 0.3 °C.

Regarding `Cc1n[nH]c2ncc(C(=O)N3CCC[C@H]3c3ccc(Cl)cc3)cc12`, the ΔTm worked out at 0.42 °C.

For the compound `N[C@@H]1CCCC[C@H]1Oc1ccc2ncc(-c3cc4ccccc4o3)n2n1`, the ΔTm is 0.63 °C.

Turning to `Cc1cc(CN)cc(C)c1-c1ncn(C)c1-c1ccnc2cc(F)ccc12`, the ΔTm was -0.08 °C.

For `CN1CCN(c2ccc(/C=C(\C#N)c3ccccc3Br)cc2)CC1`, the ΔTm was -0.04 °C.

As to `N#C/C(=C\c1ccc(O)c(O)c1)C(=O)OCCc1cccs1`, the ΔTm was determined as 2.18 °C.

With `C[C@@H]1CC(=O)N(C2CC2)N=C1c1ccc(NC(=O)N2Cc3ccncc3C2)cc1`, the ΔTm came out at 0.36 °C.

Take `CC(C)N(C(=O)C1CCOCC1)c1cc(F)c(Oc2ncc(Cn3nccn3)cc2C(F)(F)F)cc1C(=O)O`: the ΔTm is -0.75 °C.

Turning to `CCOC(=O)N1CCC(CN(Cc2ccc(Cl)cc2)Cc2ccc([N+](=O)[O-])s2)C1` (centres undefined), the ΔTm came to 0.47 °C.

`CNC(=O)c1c[nH]c2ccc(Nc3nccc(-c4ccccn4)n3)cc12`: the ΔTm was 2 °C.

As to `CC(=O)c1c(C)c2cnc(Nc3ccc(N4CCNCC4)cn3)nc2n(C2CCCC2)c1=O`, the ΔTm is 0.35 °C and -0.02 °C.

Turning to `O=C(CCCN1CCC(O)(c2ccc(Cl)cc2)CC1)c1ccc(F)cc1`, the ΔTm was 0.25 °C.

On to `Cc1csc(S(=O)(=O)N(CC(C)C)c2cc3c(cc2OCc2ccc(C(=O)O)cc2)CCC3)n1`, for which the ΔTm turned out to be 0.11 °C.

For `Cc1c(-c2c(F)cc(C(N)=O)c3[nH]c4c(c23)CC[C@H](C(C)(C)O)C4)cccc1-n1c(=O)c2cccc(F)c2n(C)c1=O`, the ΔTm was 3.83 °C.

In the case of `COc1ccc(CSc2nnc(-c3ccc4ncsc4c3)o2)cc1C(F)(F)F`, the ΔTm was -6.63 °C.

In the case of `COc1cc(N2CCN(C)CC2)ccc1Nc1ncc2c(n1)N(C)c1ccccc1C(=O)N2CC(F)(F)F`, the ΔTm was determined as 0.67 °C.

As for `COCc1nc2cnc3cc(-c4c(C)noc4C)c(OC[C@H]4CCNC4)cc3c2n1[C@H](C)c1ccccc1`, the ΔTm came to 0.08 °C.

For `CCCCC(C)(O)C/C=C/[C@H]1[C@H](O)CC(=O)[C@@H]1CCCCCCC(=O)O` (some centres undefined), the ΔTm is 0.39 °C.

With `O=C(O)CCCc1cc2cc(Cl)ccc2n1S(=O)(=O)c1ccc2ncsc2c1`, the ΔTm was 0.34 °C.

Take `CCc1c(-c2ccc3[nH]ncc3c2)cnc(N)c1-c1ccc(O)cc1`: the ΔTm came out at 1.38 °C.

In the case of `Cc1sc(C(=O)c2cncnc2N[C@@H]2C[C@H](COS(N)(=O)=O)[C@@H](O)C2)cc1[C@@H]1NCCc2ccc(Cl)cc21`, the ΔTm was determined as 0.37 °C.

`Cc1cccc(-c2nn3c(c2-c2ccnc4ccc(C(N)=O)cc24)CCC3)n1`: the ΔTm amounted to 1.72 °C.

Consider `Cc1nc(-c2ccc(C(F)(F)F)cc2)sc1C(=O)NCc1ccc(OC(C)(C)C(=O)O)cc1`, for which the ΔTm was found to be 0.61 °C.

On to `Nc1nc(-c2nn(Cc3ccccc3F)c3ncccc23)ncc1C1CC1`, for which the ΔTm turned out to be 0.84 °C.

In the case of `Cc1cc(CN(CC(=O)Nc2ccc(Cl)cc2Cl)C2CCCCC2)ccc1OCC(=O)O`, the ΔTm was -1.67 °C.

Regarding `NCC1CCC(CNc2nc(NCc3ccccc3OC(F)(F)F)ncc2[N+](=O)[O-])CC1` (centres undefined), the ΔTm was 0.62 °C.

With `COc1ncc(-c2cc(-c3ncc(CN4C[C@@H](C)O[C@@H](C)C4)o3)c3cn[nH]c3c2)cc1NS(C)(=O)=O`, the ΔTm was determined as 0.42 °C.

In the case of `CN(C)C(=O)c1sc2nc(N3CCC(S(C)(=O)=O)CC3)cc(C(F)(F)F)c2c1N`, the ΔTm is -0.62 °C and 1 °C.
